# Source: PubChem BioAssay (NCI)
# The panel holds about 83,000 compounds, 20% with a hit somewhere; the sample as a whole holds those more often.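 Activity criterion: percent growth below 10, measured after cells in 96-well plates were exposed to a single compound concentration for 48 hours.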 A number with no mark means an inactive call. Calls of active or inactive are those of the source.
# Assays:
# Assay in all cases: NCI-60 one-dose screen, 48 h (100 = growth as untreated, 0 = no growth, -100 = all killed)
# Settings in all cases: 10 µM unless noted
# SR leukemia = test system: SR leukemia
# RPMI-8226 leukemia = test system: RPMI-8226 leukemia
# OVCAR-8 ovarian = test system: OVCAR-8 ovarian
# OVCAR-5 ovarian = test system: OVCAR-5 ovarian
# OVCAR-4 ovarian = test system: OVCAR-4 ovarian
# SK-OV-3 ovarian = test system: SK-OV-3 ovarian
# IGROV1 ovarian = test system: IGROV1 ovarian
# OVCAR-3 ovarian = test system: OVCAR-3 ovarian
# HS 578T breast = test system: HS 578T breast
# NCI/ADR-RES ovarian = test system: NCI/ADR-RES ovarian
# T-47D breast = test system: T-47D breast
# BT-549 breast = test system: BT-549 breast
# MDA-MB-435 melanoma = test system: MDA-MB-435 melanoma
# SW-620 colon = test system: SW-620 colon
# MCF7 breast = test system: MCF7 breast
# HCT-116 colon = test system: HCT-116 colon
# HCC-2998 colon = test system: HCC-2998 colon
# KM12 colon = test system: KM12 colon
Compound,growth (SR leukemia),growth (RPMI-8226 leukemia),growth (OVCAR-8 ovarian),growth (OVCAR-5 ovarian),growth (OVCAR-4 ovarian),growth (SK-OV-3 ovarian),growth (IGROV1 ovarian),growth (OVCAR-3 ovarian),growth (HS 578T breast),growth (NCI/ADR-RES ovarian),growth (T-47D breast),growth (BT-549 breast),growth (MDA-MB-435 melanoma),growth (SW-620 colon),growth (MCF7 breast),growth (HCT-116 colon),growth (HCC-2998 colon),growth (KM12 colon)
COc1ccc(CNc2ccc3nc(CCC4CCCCC4)[nH]c3c2)cc1,46.8%,40.2%,73.6%,83.4%,40.1%,82%,61%,75.4%,79.7%,70.3%,41%,96.7%,80.9%,75%,68.4%,50.7%,30.8%,79.8%
CCOC(=O)C1=C(C)N(C)C(=O)N(C)C1c1ccccc1 (stereo not given),125%,99.4%,104%,84.1%,103%,93.9%,110%,99.1%,108%,100%,96.3%,110%,89.2%,97.5%,107%,79.4%,93.2%,103%
CSc1nn2c(-c3cc4cc(Br)ccc4oc3=O)ccnc2c1C#N,94.7%,103%,104%,112%,101%,105%,97.2%,114%,109%,110%,99.7%,105%,101%,103%,94.9%,94.3%,102%,107%
Brc1ccc(-c2nn(-c3ccccc3)cc2-c2nn[nH]n2)s1,87.4%,89.5%,96.3%,108%,92.7%,98.2%,102%,96.5%,89.9%,103%,89.6%,93.2%,103%,97.1%,86.7%,88.5%,97.6%,99.7%
C=CCn1c(SCC(=O)Nc2ccc(C(=O)/C=C/c3ccc(Cl)cc3)cc2)nnc1-c1ccc(Cl)c(Cl)c1,57%,-34.5% (active),75.6%,90.5%,86.7%,85.7%,76.4%,83.8%,90.8%,83.9%,76.6%,78%,37.9%,90.9%,19.7%,-71.5% (active),95.9%,85.2%
CC1(C)CCC[C@]23C(=O)O[C@](O)(C(=O)C4=C[C@@](C)(/C=C/CCCc5ccc6ccc7cccc8ccc5c6c78)CC[C@@]42O)[C@@H]13,9% (active),-21.4% (active),-34.2% (active),-75.7% (active),-92.3% (active),-66.2% (active),-83% (active),-82% (active),-7.13% (active),-18.7% (active),-60.5% (active),-71.9% (active),-92.4% (active),-63.3% (active),-57.4% (active),-91.8% (active),-86% (active),-83.3% (active)
[2H]C([2H])([2H])Oc1ccc(/C=C/C(=O)/C=C(/C=C/c2ccc(OC([2H])([2H])[2H])c(OC([2H])([2H])[2H])c2OC([2H])([2H])[2H])OB(F)F)c(OC([2H])([2H])[2H])c1OC([2H])([2H])[2H],8.05% (active),18.9%,9.4% (active),91.1%,65.2%,103%,57.1%,14.5%,60%,54.6%,51.7%,78.6%,26.7%,18.4%,28.2%,6.6% (active),120%,81.3%
Cn1cc(-c2ccc3c(Nc4cccc(NC(=O)Nc5cccc(F)c5)c4)ncnc3c2)cn1,0.802% (active),-25.4% (active),34.6%,67.6%,67.6%,3.1% (active),23.8%,44.7%,29.8%,78%,21.5%,47.4%,57.8%,57.7%,22.1%,25.5%,83.3%,20.4%
CC(C)CCc1nc2ccc(NCc3ccc(OCCN4CCC(C)CC4)cc3)cc2[nH]1,14.2%,68.6%,96.6%,95%,80.6%,102%,79.3%,71.9%,84.3%,97%,97%,77.1%,89.2%,89.3%,62.3%,65.1%,42.7%,87.6%
Oc1ccc(C2OCCO2)c2cccnc12,31.8%,29.6%,24.6%,59.3%,15.3%,93.5%,74.2%,4.41% (active),76.4%,27.5%,26.2%,64.2%,49.4%,22.3%,7.84% (active),8.85% (active),96.6%,72.4%
